Reference: the supplement of paper PMC6555819

Tests used:
Experiment in all cases: PBM binding z-score (relative to random genomic background probes); higher = stronger binding; sequences stand for … in GC…GCGATTGACAGCGTAGAATGAAGG
[1] = test system: FXR:RXRa (NR concentration 270 nM, RXRa partner concentration 90 nM)
Outline: (§1)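 The probes on custom Agilent 4×180K protein-binding microarrays were double-stranded, with 34-nt variable regions bearing direct-repeat seeds, single-nucleotide variants, half-site ablations and random human genomic background sequences. Incubation lasted 1 h with ligand-free nuclear receptor dimers in PBS pH 7.4, 2% milk, 0.02% Triton X-100, 1 mM DTT, 0.2 mg/mL BSA and 0.4 mg/ml salmon testes DNA. Antibodies against each partner (one per run) detected bound dimers, and fluorescence scans were regression-normalized. Binding z-scores take the random background probes as reference.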

[2] = test system: LXRa:RXRa (NR concentration 270 nM, RXRa partner concentration 90 nM)
Outline: as §1

[3] = test system: LXRa homodimer (NR concentration 270 nM)
Outline: as §1

[4] = test system: LXRb:RXRa (NR concentration 270 nM, RXRa partner concentration 90 nM)
Outline: as §1

[5] = test system: LXRb homodimer (NR concentration 270 nM)
Outline: as §1

[6] = test system: PPARa:RXRa (NR concentration 270 nM, RXRa partner concentration 90 nM)
Outline: as §1

[7] = test system: PPARg:RXRa (NR concentration 180 nM, RXRa partner concentration 90 nM)
Outline: as §1

[8] = test system: PPARg:RXRa 270nM:90nM, anti-RXR (NR concentration 270 nM, RXRa partner concentration 90 nM)
Outline: as §1

[9] = test system: PPARg:RXRa 30nM:10nM, anti-RXR (NR concentration 30 nM, RXRa partner concentration 10 nM)
Outline: as §1

[10] = test system: PPARg:RXRa 90nM:30nM, anti-RXR (NR concentration 90 nM, RXRa partner concentration 30 nM)
Outline: as §1

[11] = test system: PPARg:RXRa DBDmut IVT, anti-RXR (DBD mutation: RXRa K156A/R161A, NR concentration 270 nM, RXRa partner concentration 90 nM)
Outline: as §1

[12] = test system: PPARg:RXRa IVT, anti-PPARg (NR concentration 270 nM, RXRa partner concentration 90 nM)
Outline: as §1

[13] = test system: PPARg DBDmut:RXRa IVT, anti-PPARg (DBD mutation: PPARg1 K132A/R137A, NR concentration 270 nM, RXRa partner concentration 90 nM)
Outline: as §1

[14] = test system: PPARg DBDmut IVT, anti-PPARg (DBD mutation: PPARg1 K132A/R137A, NR concentration 270 nM)
Outline: as §1

[15] = test system: PPARg homodimer (NR concentration 180 nM)
Outline: as §1

[16] = test system: PXR:RXRa (NR concentration 270 nM, RXRa partner concentration 90 nM)
Outline: as §1

[17] = test system: PXR homodimer (NR concentration 270 nM)
Outline: as §1

[18] = test system: RARa:RXR (NR concentration 270 nM, RXRa partner concentration 90 nM)
Outline: as §1

[19] = test system: RARa homodimer (NR concentration 270 nM)
Outline: as §1

[20] = test system: RARb:RXRa (NR concentration 270 nM, RXRa partner concentration 90 nM)
Outline: as §1

| Sequence | PBM binding z-score [1] | PBM binding z-score [2] | PBM binding z-score [3] | PBM binding z-score [4] | PBM binding z-score [5] | PBM binding z-score [6] | PBM binding z-score [7] | PBM binding z-score [8] | PBM binding z-score [9] | PBM binding z-score [10] | PBM binding z-score [11] | PBM binding z-score [12] | PBM binding z-score [13] | PBM binding z-score [14] | PBM binding z-score [15] | PBM binding z-score [16] | PBM binding z-score [17] | PBM binding z-score [18] | PBM binding z-score [19] | PBM binding z-score [20] |
| --- | --- | --- | --- | --- | --- | --- | --- | --- | --- | --- | --- | --- | --- | --- | --- | --- | --- | --- | --- | --- |
| TCTAGTTGGTCACGGAGGTCACACATGACGGGTA | 3.11 | 3.52 | 2.42 | 3.42 | 0.605 | 4.06 | 3.59 | 4.13 | 3.55 | 3.84 | 2.5 | 4.34 | 1.38 | 0.722 | 2.93 | 4.71 | 1.67 | 4.56 | 1.18 | 4.01 |
| TTACCAACGTGAGCTGAGGTCGTTGATCCAACTC | 0.516 | 0.0402 | -0.0796 | 0.169 | -0.442 | 0.553 | -0.116 | -0.131 | 0.0496 | -0.0803 | -0.844 | -0.235 | -0.101 | -0.365 | -0.384 | 1.52 | 0.291 | 0.951 | -0.767 | 0.217 |
| ATATGTAGGTTACATCCTGGTCATTCAGGCTATG | 0.666 | 2.03 | 0.602 | 1.28 | 0.798 | 3.16 | 5.21 | 4.44 | 2 | 3.57 | 7.08 | 7.21 | 2.2 | 2.23 | 0.657 | 0.747 | 0.205 | 1.05 | 0.992 | 1.11 |
| ACTAGCAGGCCAAGGATCACTCAAGATTAGTCCG | -0.313 | -0.212 | -0.373 | -0.592 | -0.598 | 0.628 | 2.12 | 3.37 | 1.33 | 2.55 | 0.88 | 0.675 | -0.388 | -0.36 | 0.0853 | -0.479 | -0.469 | -0.293 | 0.362 | 0.296 |
| ACTTACGGGTCAACGAGGTTATAGCTCGCGTATA | 7.28 | 5.05 | 0.77 | 4.4 | 0.524 | 5.72 | 5.51 | 5.57 | 2.36 | 4.17 | 3.43 | 4.16 | 1.04 | 0.353 | 3.06 | 5.45 | 2.82 | 5.16 | 0.0894 | 4.36 |
| ACTCGGAGGACAATGGTCAGAGCTACGCCAGTGA | -0.187 | -0.512 | -0.435 | -0.708 | -0.881 | -0.704 | 0.723 | 0.466 | -0.281 | -0.00366 | -0.21 | -0.421 | -1.67 | -0.609 | -0.576 | -0.593 | -0.561 | -0.488 | -0.119 | 1.23 |
| TAGTCTAGGTCATTGGGCCAGTATAGTACGCATC | 4.44 | 4.2 | 2.26 | 2.54 | 2.53 | 4.28 | 5.91 | 4.82 | 3 | 4.56 | 5.99 | 6.49 | 2.81 | 2.94 | 3.92 | 1.95 | 0.361 | 2.72 | 1.24 | 3.81 |
| TGAATGAGGTTATAATATCAGGGAACGTTGCAAA | 1.4 | 1.31 | 0.0955 | 1.38 | 0.0343 | 2.68 | 1.29 | 1.62 | 0.724 | 1.25 | 0.771 | 1.75 | 1.25 | 0.939 | 0.756 | 1.08 | 0.111 | 1.59 | 0.0682 | 1.08 |
| CTACCAAGGTGAACACGGTCGTTGATTACTATTC | 0.926 | 0.679 | 0.219 | 1.01 | -0.319 | 1.35 | 0.647 | 0.659 | -0.147 | 0.147 | 2.72 | 2.43 | 0.613 | -0.0431 | 0.251 | 0.292 | 0.00892 | 0.57 | 0.749 | 1.88 |
| CCCTACGGGTCACGAGGTTATAGCACGACGAGCG | 6.43 | 4.68 | 0.337 | 4.01 | -0.522 | 5.71 | 6.58 | 6.23 | 2.52 | 4.88 | 2.05 | 4.19 | 0.401 | 0.144 | 2.51 | 4.57 | 0.609 | 5.9 | 1.28 | 4.36 |
| TCTCGGAGAACACGAAAGGTCAGAGCTCGACATC | 2.02 | 3.08 | 1.46 | 3 | -0.199 | 3.32 | 0.977 | 2.21 | 2.43 | 2.25 | 1.25 | 1.13 | -0.0833 | -0.197 | 1.7 | 3.39 | 0.0795 | 3.89 | 0.536 | 3.55 |
| CCTTACGGGTCACGAGGTTACAGCACGACGAGCG | 7.17 | 4.8 | 0.542 | 4.17 | 0.337 | 6.14 | 7.89 | 6.86 | 3.81 | 5.93 | 4.58 | 5.66 | 2.08 | 2.53 | 5.5 | 5 | 0.46 | 6.67 | 2.1 | 4.71 |
| CAAACTAGGTCACGAAAGGTAAAAGTCGAATGAC | 5.18 | 4.51 | 0.678 | 3 | 0.18 | 5.71 | 9.74 | 7.96 | 6.05 | 7.49 | 8.36 | 9.37 | 5.06 | 2.46 | 2.6 | 3.12 | 0.438 | 3.69 | 1.43 | 4.33 |
| ACTATGAGTTGAGACGAGGGCAACCGATAGGTTG | 1.25 | 0.578 | -0.194 | 0.311 | -0.0217 | 0.709 | 0.835 | 0.44 | 0.0728 | 0.0976 | -0.225 | 0.397 | 0.408 | -0.21 | 0.118 | 3.34 | 0.321 | 1.23 | -0.00647 | 1.32 |
| TCGAGTAGGTTAGTCAGGGCATTCAGCCAACATA | 0.179 | 0.175 | -0.126 | 0.121 | -0.771 | 0.625 | 0.0481 | 0.99 | 1.13 | 0.992 | 1.73 | 1.72 | 0.0156 | -0.832 | 0.613 | 0.173 | 0.204 | 0.135 | 0.35 | 0.484 |
| GCTGCTAGGTCAGGTTGGTCAGTTAACGGGTACG | 1.25 | 0.792 | 0.267 | 0.719 | 0.0842 | 1.6 | 0.425 | 0.836 | -0.54 | -0.0172 | 2.8 | 2.15 | -1 | -0.445 | 0.781 | 0.391 | 0.149 | 0.719 | -0.401 | 3.21 |
| CCTAGCAGGCCAATCCGGGTCACTCAAGGCTTGA | 2.13 | 1.84 | -0.396 | 1.47 | -0.923 | 2.78 | 0.787 | 1.02 | -0.565 | 0.469 | 2.27 | 2.8 | -1.26 | -0.765 | 0.726 | 2.79 | -0.246 | 2.23 | -0.442 | 1.63 |
| TCGAGTAGGTTACCAATGCGGCATTCAGCTTTCT | 0.106 | 0.532 | -0.94 | 0.215 | -0.704 | 0.883 | 0.206 | 1.1 | 1.23 | 1.24 | 3.59 | 2.67 | -0.407 | -1.16 | -0.385 | -0.209 | -1.01 | -0.26 | -0.774 | 0.646 |
| TCTATTAGCTGAAGGGCAACCGACGAGTCCGTTT | -0.0805 | 0.244 | -0.393 | 0.444 | -0.429 | 0.629 | 0.0411 | 1.66 | 2.6 | 2.2 | 1.6 | 0.162 | 0.664 | 0.466 | -0.169 | 0.472 | 0.237 | 0.362 | -0.62 | 1.29 |
